Source: PubChem (National Center for Advancing Translational Sciences (NCATS))
In the library only some 3% were active in any assay of this set; here they are far more common.
D3 antag: blocks the human D3 dopamine receptor. P35462. actives 2.5% (n = 360,000). D3R cells, DiscoveRx beta-arrestin luminescence, antagonist mode; hits give low values. max response, negative = inhibition, %; in the data active = max response below about -50%; inconclusive = no clear call, values can overlap the other calls; note: % is set by controls: 0 for no effect and ±100 for the full control effect
Target sequence (P35462 whole entry, looked up): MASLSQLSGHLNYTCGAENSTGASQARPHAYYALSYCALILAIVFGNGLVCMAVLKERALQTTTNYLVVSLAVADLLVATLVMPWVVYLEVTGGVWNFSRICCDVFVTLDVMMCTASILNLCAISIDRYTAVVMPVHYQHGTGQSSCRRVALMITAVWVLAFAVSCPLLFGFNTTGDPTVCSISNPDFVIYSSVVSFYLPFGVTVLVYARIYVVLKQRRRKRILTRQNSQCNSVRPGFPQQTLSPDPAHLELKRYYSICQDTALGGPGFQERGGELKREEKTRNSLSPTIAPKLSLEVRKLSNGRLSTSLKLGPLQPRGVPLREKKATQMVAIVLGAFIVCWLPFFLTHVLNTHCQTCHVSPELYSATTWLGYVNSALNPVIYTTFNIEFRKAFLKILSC
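Cells plated overnight at 1500 cells/well, then exposed to library compounds with dopamine controls for 90 minutes at 37 degrees C. DiscoveRx reagent added for 30–60 minutes at room temperature; luminescence read, quantitative HTS format.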
DRD3 agonist: activates the human D3 dopamine receptor; D3R DiscoveRx beta-arrestin cells, luminescence, 90 min; actives 0.58% (n = 410,000); max activation, %; in the data active = max activation above about 30%; note: 0% is about no effect
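Agonist mode: compounds and dopamine controls were applied to plated cells for 90 min at 37 degrees C after an overnight attachment at 1500 cells/well. Luminescent read-out followed 30 - 60 minutes at room temperature with DiscoveRx detection reagent.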
Glioma ERSR ind: induces the endoplasmic reticulum stress response in human glioma cells | U87-MG GRP78 promoter luciferase reporter, 16 h | Potency, µM, inactives show at the top dose activation, hits mostly activators | actives 0.02% (n = 420,000) | AID 602332; note: potency is the fitted concentration of half-maximal effect; series mostly up to about 76 µM; % of control where 0% means no effect; nearly all actives have a fitted effect of over 35% in size
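Stably transfected U87-MG glioma cells carrying a GRP78-based luciferase sensor; 16 h compound incubation. Luminescence end-point read 10 min after Bright-Glo addition at room temperature.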
Nrf2 ARE act: activators of Nrf2 (ARE) signaling. AREc32 ARE-luciferase reporter (MCF7-derived line), luminescence, 24 h. Potency, µM (doses to about 46.1 µM), for inactives: at the top dose activation, actives largely listed as activators. actives 0.31% (n = 410,000). AID 624171; note: potency is the fitted concentration of half-maximal effect; % of control where 0% means no effect; nearly all actives have a fitted effect of over 65% in size
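Reporter line AREc32 (ARE-Fluc), seeded overnight in OPTI-MEM with 5% FBS; compound pin-transferred, 24 hr at 37 deg C, 5% CO2; luminescent read-out.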
An asterisk follows results filed as active; ? = inconclusive; / = no result given; [ ] = another dose, or the depositor's remark. Unless noted, calls come from the whole dose curve; as a rule, active = well fitted curve in the direction sought with a large enough effect; inconclusive = small, poorly fitted or top-dose-only effect, or another doubt; inactive = no such curve, though single readings can be large; an effect the other way counts as inactive or inconclusive.

SMILES | D3 antag | DRD3 agonist | Glioma ERSR ind | Nrf2 ARE act
Cc1ccc(O)c(NC(=S)NC(=O)/C=C/c2ccccc2)c1 | -18 | -3 | -3% | 11µM*
c1ccc(-c2cnc(-c3ccccc3)nn2)cc1 | -7 | 5 | -5% | 2.8µM*
CCCC(c1nnnn1Cc1ccco1)N1CCN(c2cc(Cl)ccc2C)CC1 (configuration not stated) | -62* | -8 | 0% | 0%
COC(=O)N/N=C\c1cc2c(cc1Br)OCO2 | -15 | -6 | -4% | 6%
Cc1c(-c2nc(-c3ccncc3)no2)cccc1[N+](=O)[O-] | -22 | 3 | 0% | 11µM*
CC1(C(=O)Nc2ccc(F)cc2F)CCN1C(=O)Cc1ccc(Cl)cc1Cl (configuration not stated) | 16 | 78* | -2% | -1%
CCOc1cc(/C=N/NC(N)=S)cc(Br)c1OCc1ccccc1C | -15 | 1 | -5% | 5%
Cc1cc(C(=O)COC(=O)c2ccc[nH]c2=O)c(C)n1-c1ccccc1 | -23 | 9 | -11% | -3%
COc1ccc(F)cc1C(=O)C1CCCN(Cc2cccn2-c2cccnc2)C1 (configuration not stated) | -96* | -21 | -6% | 4%
COc1ccc(-n2c(CCc3ccccc3)n[nH]c2=S)cc1 | -1 | -6 | -1% | 3%
Nc1nnnn1/N=C/C(Br)=C/c1ccccc1 | -100* | -14 | -6% | -3%
CC(OCCN1CCCC1)(c1ccc(F)cc1)c1ccc(F)cc1 | -76* | -48 | -4% | 0%
COc1cccc(OC)c1OCCCOc1c(OC)cccc1OC | -4 | -2 | -6% | 0%
Cn1c(=O)[nH]c(=O)c2c1nc(NN)n2CCOc1ccccc1 | 13 | 7 | -6% | 1%
CC(C)(C)Cc1c(-c2cccc(Cl)c2)nc2ccc(Br)cn12 | -109* | -16 | 7% | 11%
Cc1nc2cc(NC(=O)[C@@H]3C[C@@H](Sc4ccccn4)CN3Cc3cccc(F)c3)ccc2s1 | / | / | -4% | /
Cc1cc(-c2onc(C)c2C(=O)N/N=C/c2ccccc2)no1 | 7 | -1 | 0% | 0%
CC1CCCN(CC(O)COc2ccc(Cl)cc2)C1 (configuration not stated) | -58* | -34 | -3% | 0%
CCOC(=O)c1ccc(NC(=S)N(CCCN2CCCC(C)C2)Cc2cccs2)cc1 (configuration not stated) | -87* | -19 | -2% | 0%
N[C@@H](CCCCNC(=O)CCCC[C@@H]1SC[C@H]2NC(=O)N[C@H]12)C(=O)O | / | / | 2% | /
Cc1c(C(=O)NCc2ccccn2)sc2nc(-c3ccc(F)cc3)cn12 | -13 | -4 | 3% | 2%
Cc1c(CCCl)c(Cl)n2c(nc3ccccc32)c1C#N | -103* | -6 | ? | 8%
COC(=O)c1ccc2nc(-c3ccco3)c(Cc3ccc(C)cc3)n2c1 | ? | 6 | ? | 11µM*
COc1ccc(Nc2nc(C)cc(-c3cc(-c4ccccc4)on3)n2)cc1 | 35 | 52* | -4% | 0%
COc1cc(/C=C/c2cc(OC(C)=O)c3ccccc3n2)c(OC(C)=O)c([N+](=O)[O-])c1 | -82* | -13 | -2% | 3%
SMILES | D3 antag | DRD3 agonist | Glioma ERSR ind | Nrf2 ARE act
C[C@@H]1C[C@H]2C3C[C@H](F)C4=CC(=O)C=CC4(C)[C@@]3(F)[C@@H](O)CC2(C)[C@@]1(O)C(=O)COC(=O)C(C)(C)C (some centres not stated) | / | -19 | / | /
CC(C)(C)n1ncc2c(=O)n(Cc3ccc(SC(=O)O)cc3Cl)cnc21 | / | / | -3% | /
CCCn1c2ccccc2c2cnn(CC(=O)NCCCN3CCN(c4ccccc4)CC3)c(=O)c21 | -83* | 4 | 2% | 5%
C=C1C(=C/C=C2\CCC[C@]3(C)[C@@H]([C@H](C)CCCC(C)C)CC[C@@H]23)C[C@@H](O)C[C@@H]1O | / | 0 | / | /
Cc1ccc(-n2c(Cc3cccn3C)nnc2SCC(=O)Nc2ccc3c(c2)OCO3)cc1 | 50 | 79* | -2% | 0%
CCCc1nc2ccc(C)cn2c1Cc1ccccc1OC | -3 | 3 | -1% | 3%
COc1ccc(-c2[nH]ncc2CN2CCC(C(=O)c3ccc(F)cc3)CC2)cc1 | -90* | -16 | -3% | 2%
CCOc1ccc(OCCOCCN2CCc3ccccc3C2)cc1 | -58* | -6 | 1% | 0%
O=C(Cn1ncc2c3ccccc3n(Cc3cccc(Cl)c3)c2c1=O)NCCCN1CCCCC1 | / | -10 | -4% | 0%
COc1ccc(NC(=O)c2cc(C3CCCCN3C(=O)C3CC3)on2)c(C)c1 (configuration not stated) | -111* | -23 | -5% | 0%
CN(CCCNC(=O)c1cccn2c(=O)c3ccccc3nc12)Cc1ccccc1 | -56* | -57 | -6% | 5%
CCOC(=O)C1CCCN(CCC(=O)Nc2ccc(C)cc2)C1 (configuration not stated) | -71* | -7 | -7% | -1%
COc1cccc(-n2cc(C(=O)Oc3cccc(C(F)(F)F)c3)c3ccccc3c2=O)c1 | / | 4 | -4% | 0%
Cc1nc(NCCc2ccc(S(N)(=O)=O)cc2)c2c3c(sc2n1)CCC3 | 41 | 35* | -2% | 4%
COc1ccc2c(COC(=O)c3cccc(S(=O)(=O)NCC(C)C)c3)cc(=O)oc2c1 | 46 | 32* | -4% | 3%
CNC(=O)C1Cc2c(-c3ccc(Cl)cc3)ccnc2O1 (configuration not stated) | -57* | -6 | -1% | 1%
COc1cccc(CN2CCC(CO)(CC3CCCCO3)CC2)c1 (configuration not stated) | -25 | -30 | -10% | 0%
O=C(NCc1ccc(F)cc1)C(c1ccco1)N(C(=O)c1csnn1)c1ccccc1 (configuration not stated) | 7 | 49* | -4% | 0%
COCCNC(=O)C1(C(F)(F)F)C/C(=C\CCO)CCCO1 (configuration not stated) | / | / | -4% | /
CCN(CC)C(=O)Cn1cc(SCC(=O)Nc2ccccc2C)c2ccccc21 | / | 0 | -3% | -1%
COCCNC(=O)C1(C)CCN(Cc2csc(-c3ccc(Cl)cc3)n2)C1 (configuration not stated) | -103* | -15 | 0% | 1%
Cc1cnc(SCc2ccccn2)nc1C1CCCN(C(=O)c2noc3c2CCCC3)C1 (configuration not stated) | / | / | -3% | /
Cc1ccc(CNc2nc(C)c(-c3ccn(CCN4CCOCC4)n3)s2)o1 | / | / | -3% | /
COc1ccc(-c2c(C)nn3c(C(F)(F)F)cc(-c4ccccc4)nc23)cc1 | / | 7 | -4% | -1%
O=C1CC[C@@H]2CC3(C[C@@H]4CCN1[C@H]24)Nc1cc(Cl)ccc1NC3=NC1CCCCC1 (some centres not stated) | -63* | -35 | 9% | 12%
COc1cc2c(cc1OC)C(COc1cc(C)cc(C)c1)N(C(=O)COc1ccccc1)CC2 (configuration not stated) | / | 6 | -4% | 1%
Cc1cc(C)nc(SCc2ccc(C(=O)NNC(=O)Nc3cccc(Cl)c3)cc2)n1 | -58* | -6 | -15% | -3%
